MEKK2 mut-MEK5 = signal of MEK5 binding to mutant human MEKK2 PB1 domain; bead flow cytometry, Alexa488-MEK5 binding to MEKK2 mutant; percent response, % at 10 µM; 290,000 compounds, 0.35% hits; AID 1530; in the data active = percent response above about 24%, passing the limit was not always enough
Beta2AR agonist = human beta-2 adrenergic receptor agonism by FAP; P07550; response, % (no concentration beside the values); 340,000 compounds, 0.43% hits; AID 504454; Am2.2-beta2AR cells, FAP receptor internalization, flow cytometry;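 active = response above a set limit, near 3 SD of response in nonfluorescent compounds, cut at about 42% in these data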
MEKK2 WT-MEK5 = raises or lowers MEK5 binding to wildtype human MEKK2 PB1 domain. binding response (% of control), % at 10 µM. 290,000 compounds, 1.1% hits. bead flow cytometry, Alexa488-MEK5 binding to MEKK2 WT; actives lie on both sides. AID 1531. Q9Y2U5; in the data active = binding response below about 67% or above about 130%
GRK2 aptamer HTS = blocks RNA aptamer binding to human GRK2; inhibition of aptamer binding, % at 10 µM; 330,000 compounds, 0.59% hits; AID 488847; P25098; bead flow cytometry, FAM-aptamer displacement from GRK2;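 active = inhibition of aptamer binding above 40%, roughly 3 SD of noise, on plates passing a quality check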;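 note: median bead fluorescence of bound FAM aptamer so fluorescent compounds give negative values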
Target sequence (P25098 whole entry, looked up): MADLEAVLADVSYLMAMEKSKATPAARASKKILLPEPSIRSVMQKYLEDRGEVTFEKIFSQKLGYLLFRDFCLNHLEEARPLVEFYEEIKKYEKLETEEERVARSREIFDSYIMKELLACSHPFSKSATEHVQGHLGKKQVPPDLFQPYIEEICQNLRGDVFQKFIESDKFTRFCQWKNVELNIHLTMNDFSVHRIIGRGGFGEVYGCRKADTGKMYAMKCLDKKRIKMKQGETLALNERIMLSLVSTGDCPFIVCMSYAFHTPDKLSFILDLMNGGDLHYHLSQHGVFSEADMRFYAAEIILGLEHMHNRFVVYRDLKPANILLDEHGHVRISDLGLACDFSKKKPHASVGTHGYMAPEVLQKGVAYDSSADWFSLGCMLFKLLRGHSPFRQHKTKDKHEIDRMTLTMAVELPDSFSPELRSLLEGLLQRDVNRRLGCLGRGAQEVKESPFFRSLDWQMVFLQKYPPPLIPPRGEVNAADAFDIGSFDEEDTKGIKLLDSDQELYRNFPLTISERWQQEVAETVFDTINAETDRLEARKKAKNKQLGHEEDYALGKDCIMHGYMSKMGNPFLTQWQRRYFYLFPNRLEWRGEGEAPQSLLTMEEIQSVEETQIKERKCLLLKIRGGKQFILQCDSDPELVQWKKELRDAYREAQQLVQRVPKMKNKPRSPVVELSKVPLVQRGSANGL
MEKK3 PB1 HTS = modulators (inhibitors or enhancers) of MEK5 binding to human MEKK3 PB1 domain; Q99759; bead-based flow cytometry, Alexa488-MEK5 binding to MEKK3; actives lie on both sides; 0 = blocked by unlabeled MEK5, 100 = vehicle; binding response (% of control), % at 10 µM; 290,000 compounds, 1.4% hits; AID 1529;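 active = binding response more than 3 SD above or below the average of its plate-row segment, actives on both sides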;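 note: Alexa488 bead fluorescence after subtracting the streptavidin-only scavenger bead signal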
Each line names hits and unclear results; the compound was inactive in the other large screens; [ ] = dose if it differs, or a comment. Most compounds without a hit are left out; they make up all but 2.9% or so of the library.

Cc1ccc(-c2nc(NCCN(C)C)c3ccccc3n2)cc1	none (no result: GRK2 aptamer HTS)
O=C(NCCc1ccc(Cl)cc1)c1ccc2c(c1)OCCO2	none
Cc1ccc(S(=O)(=O)Nc2cccc(Cl)c2)cc1NC(=O)c1cccnc1	none
COC(=O)c1c(C)nc(C)c(C(=O)OC)c1-c1cccs1	MEKK2 mut-MEK5 64
CCCC(=O)OCCNc1cc(SCc2ccco2)c2nonc2c1[N+](=O)[O-]	Beta2AR agonist 64.0
CCOC(=O)COc1ccc2ccccc2c1/C=C/[N+](=O)[O-]	Beta2AR agonist 44
O=C1CC(NS(=O)(=O)c2ccc([N+](=O)[O-])cc2)CN1c1cccc(F)c1 (configuration not stated)	none (no result: MEKK2 mut-MEK5, MEKK2 WT-MEK5, MEKK3 PB1 HTS)
O=C(O)COc1ccccc1C1C2C(=O)N(c3ccccc3)C(=O)C2ON1c1ccccc1 (configuration not stated)	none
CCOC(=O)c1sc(Nc2ccc(Br)cc2)nc1C	MEKK2 WT-MEK5 -4.0
CN(C)S(=O)(=O)c1cccc(NC(=O)c2n[nH]c(=O)c3ccccc23)c1	none
O=C(Oc1c(CN2CCOCC2)cc(Cl)c2cccnc12)c1cccs1	none
O=C(CN1C(=O)c2cccnc2Oc2ccc(Cl)cc21)NCCCc1ccccc1	none
CC(=O)c1c(C)[nH]c(C(=O)COC(=O)c2c(-c3ccccc3)noc2C)c1C	none (no result: MEKK2 mut-MEK5, MEKK2 WT-MEK5, MEKK3 PB1 HTS)
CC(=O)N1c2ccc(S(=O)(=O)NCCC(=O)Nc3ccc(F)cc3)cc2CC1C (configuration not stated)	none
CCOC(=O)c1c(-c2ccccc2)oc2ccc(OC(C)C(=O)O)cc12 (configuration not stated)	none
CC(=O)/C(N)=N/Nc1cccc(Cl)c1	MEKK2 WT-MEK5 16
O=S(=O)(c1ccccc1)N1N=C(c2ccc(Br)cc2)CC1c1ccco1 (configuration not stated)	MEKK2 WT-MEK5 17
Cc1oc2c(c1C(=O)c1ccc(Cl)cc1)C(=O)C(=O)c1ccccc1-2	Beta2AR agonist 63.4 (no result: MEKK2 mut-MEK5, MEKK2 WT-MEK5, GRK2 aptamer HTS, MEKK3 PB1 HTS)
Cc1ccc(C(=O)OCn2ncc(Cl)c(Cl)c2=O)cc1	Beta2AR agonist 62
c1ccc2sc(Sc3ncnc4sccc34)nc2c1	none
Cc1ccc(Cl)c(OCCN2CCc3ccccc3C2)c1	none
O=C(/C=C/C=C/c1ccccc1)CC1(O)C(=O)N(CCc2ccccc2)c2ccccc21 (configuration not stated)	Beta2AR agonist 93 (no result: MEKK2 mut-MEK5, MEKK2 WT-MEK5, MEKK3 PB1 HTS)
COc1ccc(CCNC(=S)Nc2ccccc2)cc1	none
CS(=O)(=O)Nc1ccccc1C(=O)Nc1cc(Cl)cc(Cl)c1	GRK2 aptamer HTS 99
COC(=O)CCC(=O)OC1(C)C(=O)C2=CN(c3ccc(OC)cc3)C(c3ccc(OC)cc3)=CC2=C(Br)C1=O (configuration not stated)	MEKK2 WT-MEK5 -6.0
Cc1ccccc1NC(=O)CCc1nnc2ccc(N3CCC4(CC3)OCCO4)nn12	none
O=C(CC1C(=O)NCCN1CCCc1ccccc1)NCCc1ccccc1F (configuration not stated)	MEKK2 mut-MEK5 28, MEKK2 WT-MEK5 134
C=C(C)CC(NCCc1ccccc1)c1ccco1 (configuration not stated)	MEKK2 WT-MEK5 164 (no result: GRK2 aptamer HTS)
COCCNS(=O)(=O)c1cc(OC)ccc1OC	none
Cc1cc(C)c2c(CCl)cc(=O)oc2c1	Beta2AR agonist 44
Cc1cc(O)c(C=O)c2c1C(=O)Oc1c(CO)c(O)c3c(c1O2)C(O)OC3=O (configuration not stated)	GRK2 aptamer HTS 72
Cc1oc(-c2cccc(Cl)c2)nc1CN1CCC(C(=O)NCCCN2CCCC2=O)CC1	none
O=C(O)CCCCN1C(=O)/C(=C\c2ccc(OCc3ccccc3)c(OCc3ccccc3)c2)SC1=S	GRK2 aptamer HTS 100.0
COc1ccc(C(=O)OCC(=O)Nc2sccc2C(N)=O)cc1[N+](=O)[O-]	none (no result: MEKK2 mut-MEK5, MEKK2 WT-MEK5, MEKK3 PB1 HTS)
COc1cccc(CC(=O)OCC(=O)N(C)CC(=O)Nc2ccc(F)cc2)c1	none (no result: MEKK2 mut-MEK5, MEKK2 WT-MEK5, MEKK3 PB1 HTS)
CCOC(=O)CC(NC(=O)c1cc2cccc(OC)c2oc1=O)c1ccc(OC)cc1 (configuration not stated)	none
CCCN(CCC)CCNC(=O)C1CCN(Cc2nc(-c3ccc(Cl)cc3)oc2C)CC1	GRK2 aptamer HTS 96
Cc1cccc[n+]1CC(=O)c1ccc([N+](=O)[O-])cc1	none (no result: MEKK2 mut-MEK5, MEKK2 WT-MEK5, GRK2 aptamer HTS, MEKK3 PB1 HTS)
O=C(CSc1nnc2ccc(-c3ccccn3)nn12)Nc1ccccc1	none (no result: MEKK2 mut-MEK5, MEKK2 WT-MEK5, MEKK3 PB1 HTS)
Cc1nc2nc(SCC(=O)NCCCN3CCCCCC3)nn2c(C)c1Cc1ccccc1	MEKK2 mut-MEK5 34, MEKK2 WT-MEK5 190
CC(=O)OCCCNc1cc(SCc2ccco2)c2nonc2c1[N+](=O)[O-]	none
COCCN(CC(=O)NC1CCCCC1)C(=O)/C=C/C(=O)c1ccc(OC)cc1O	Beta2AR agonist 91 (no result: GRK2 aptamer HTS)
N#Cc1c([N+](=O)[O-])cc([N+](=O)[O-])cc1S(=O)(=O)Cc1ccccc1	Beta2AR agonist 94 (no result: MEKK2 mut-MEK5, MEKK2 WT-MEK5, MEKK3 PB1 HTS)
N#Cc1c(NCCN)nc(NCc2ccccc2)c2c1CCN(Cc1ccccc1)C2	MEKK2 mut-MEK5 36, MEKK2 WT-MEK5 169 (no result: GRK2 aptamer HTS)
CCOC(=O)COc1ccc(/C=C/[N+](=O)[O-])c(OCC(=O)OCC)c1	Beta2AR agonist 54
COc1cccc(CCN2CCC(CNS(=O)(=O)c3cc(-c4cc(C)no4)ccc3C)CC2)c1	MEKK2 WT-MEK5 140.0
O=C(O)C1CCN(S(=O)(=O)c2ccc(N3CCOCC3)c([N+](=O)[O-])c2)CC1	none
CCOC(=O)c1nc2sc3c(c2c(=O)[nH]1)CCC(C)C3 (configuration not stated)	Beta2AR agonist 56
O=C(c1ccc(COc2ccc(Cl)cc2Cl)o1)N1CCCC1	none
O=C(O)CC(C(=O)O)N1C(=O)/C(=C/C=C/c2ccco2)SC1=S (configuration not stated)	GRK2 aptamer HTS 100
CC[n+]1c(/C=C/C=C/N(C(C)=O)c2ccccc2)sc2cc(OC)ccc21	MEKK2 WT-MEK5 11, GRK2 aptamer HTS 80 (no result: Beta2AR agonist)
COc1ccc2c(c1)[n+](=O)c(C(C)=O)c(C)n2[O-]	none
Cc1cc(=O)oc2cc(OCC(=O)Nc3cccc(S(=O)(=O)N(C)C)c3)ccc12	GRK2 aptamer HTS 56
CCCCCCC[C@@H](C/C=C/CCC(=O)N(C)C/C(=C/Cl)C/C(=C\C(=O)N1CC(OC)=CC1=O)OC)OC	Beta2AR agonist 93 (no result: MEKK2 mut-MEK5, MEKK2 WT-MEK5, MEKK3 PB1 HTS)
COc1ccc(-c2nn(C)c(=O)c3ccccc23)cc1NC(=O)Cn1nc(C)c2ccccc2c1=O	Beta2AR agonist 48
COc1ccc(NC(=O)CN(C)C(=O)c2cc3c(s2)CCC3)cc1	GRK2 aptamer HTS 63 (no result: MEKK2 mut-MEK5, MEKK2 WT-MEK5, MEKK3 PB1 HTS)
Nc1nc(-c2cccnc2)nn1C(=O)c1ccc(Cl)cc1	MEKK2 WT-MEK5 -3.0 (no result: GRK2 aptamer HTS)
CC(=O)/C=N/Nc1ccccc1	none
O=C(c1ccc(-c2ccc([N+](=O)[O-])cc2)o1)N1CCCC(C(F)(F)F)C1 (configuration not stated)	none (no result: MEKK2 mut-MEK5, MEKK2 WT-MEK5, MEKK3 PB1 HTS)
Cc1ccsc1/C=N/n1c(-c2ccccc2)n[nH]c1=S	none
COc1ccc(CN2C(=O)c3cccnc3C2=O)cc1S(=O)(=O)N(C)c1ccc(C)cc1	none
COc1ccc([C@@H]2CC(=O)c3c(O)cc(O)cc3O2)cc1O	none (no result: MEKK2 mut-MEK5, MEKK2 WT-MEK5, MEKK3 PB1 HTS)
COc1ccc(C2C(C#N)=C(N)Oc3cc(N)ccc32)cc1 (configuration not stated)	none
CCN1CCN(CCNC(=O)c2ccc3c(c2)N(Cc2ccc(F)cc2)C(=O)/C(=C/c2ccccc2)S3)CC1	MEKK2 mut-MEK5 117, MEKK2 WT-MEK5 278
CCOc1ccc(/C=C/[N+](=O)[O-])c2ccccc12	Beta2AR agonist 78

Screening data (PubChem BioAssay)
